What all share (test): log2 ratio of Biotin-Ahx-Ub-VS probe labelling (fragment/DMSO); higher = less target engagement (more negative = stronger competition), active = hit call of the paper (q ≤ 0.05, log2 ratio ≤ -1)
Common to all, as to details: compound concentration: 200 uM; treatment time: 3 h

For experiment [1], the target named is T1, USP42 (UniProt Q9H9J4).
T1 sequence (whole entry): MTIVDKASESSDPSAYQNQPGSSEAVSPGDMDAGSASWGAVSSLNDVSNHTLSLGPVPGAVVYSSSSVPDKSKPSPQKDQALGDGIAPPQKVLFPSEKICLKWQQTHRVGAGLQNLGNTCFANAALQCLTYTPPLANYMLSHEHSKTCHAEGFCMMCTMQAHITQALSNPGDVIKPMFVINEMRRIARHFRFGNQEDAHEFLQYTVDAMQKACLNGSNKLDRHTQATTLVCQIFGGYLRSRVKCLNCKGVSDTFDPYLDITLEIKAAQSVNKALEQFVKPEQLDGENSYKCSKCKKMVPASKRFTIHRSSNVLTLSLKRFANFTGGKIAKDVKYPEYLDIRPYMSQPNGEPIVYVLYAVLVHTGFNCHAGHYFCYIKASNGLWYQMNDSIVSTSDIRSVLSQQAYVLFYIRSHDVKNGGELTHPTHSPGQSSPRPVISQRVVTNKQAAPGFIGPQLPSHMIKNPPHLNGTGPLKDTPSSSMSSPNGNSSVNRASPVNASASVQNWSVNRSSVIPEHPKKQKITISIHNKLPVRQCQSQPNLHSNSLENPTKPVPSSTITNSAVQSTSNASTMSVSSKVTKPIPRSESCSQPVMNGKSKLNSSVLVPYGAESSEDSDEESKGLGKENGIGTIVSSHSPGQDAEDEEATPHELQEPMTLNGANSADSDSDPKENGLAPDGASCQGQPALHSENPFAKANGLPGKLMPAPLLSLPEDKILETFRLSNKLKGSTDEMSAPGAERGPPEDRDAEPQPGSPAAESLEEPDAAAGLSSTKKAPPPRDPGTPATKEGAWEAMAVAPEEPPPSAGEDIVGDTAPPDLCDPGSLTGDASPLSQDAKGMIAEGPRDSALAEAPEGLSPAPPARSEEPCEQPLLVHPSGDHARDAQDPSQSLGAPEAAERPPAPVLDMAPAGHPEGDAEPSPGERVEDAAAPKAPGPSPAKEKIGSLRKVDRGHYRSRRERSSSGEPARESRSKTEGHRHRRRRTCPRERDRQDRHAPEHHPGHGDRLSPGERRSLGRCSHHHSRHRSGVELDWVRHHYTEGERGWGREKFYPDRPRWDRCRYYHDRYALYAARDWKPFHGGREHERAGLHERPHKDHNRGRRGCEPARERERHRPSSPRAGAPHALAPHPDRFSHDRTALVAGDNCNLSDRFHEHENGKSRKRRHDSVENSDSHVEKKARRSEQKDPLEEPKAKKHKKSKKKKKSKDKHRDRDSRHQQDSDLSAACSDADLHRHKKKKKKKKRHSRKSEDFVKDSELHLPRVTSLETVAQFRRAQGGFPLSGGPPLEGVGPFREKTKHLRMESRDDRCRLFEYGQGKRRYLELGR
The method in brief: (§1)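 HEK293T lysate (495 µg per sample, in Tris/CHAPS/IGEPAL buffer with protease inhibitors) was exposed in triplicate for 3 h to fragment at 200 µM or to vehicle, then to Biotin-Ahx-Ub-VS at 0.5 µM final for 1 h. Labelled DUBs were enriched on NeutrAvidin, digested with LysC and trypsin, and analysed by diaPASEF LC-MS/MS. Spectronaut label-free quantities were normalised to the global median, and values are average log2 ratios of fragment over vehicle from an unpaired t-test. Only proteins with ≥2 unique peptides were used.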

The target of experiment [2] is USP46 (UniProt P62068). Summed up: as §1
The target of experiment [3] is T2, USP47 (UniProt Q96K76).
T2 sequence (whole entry): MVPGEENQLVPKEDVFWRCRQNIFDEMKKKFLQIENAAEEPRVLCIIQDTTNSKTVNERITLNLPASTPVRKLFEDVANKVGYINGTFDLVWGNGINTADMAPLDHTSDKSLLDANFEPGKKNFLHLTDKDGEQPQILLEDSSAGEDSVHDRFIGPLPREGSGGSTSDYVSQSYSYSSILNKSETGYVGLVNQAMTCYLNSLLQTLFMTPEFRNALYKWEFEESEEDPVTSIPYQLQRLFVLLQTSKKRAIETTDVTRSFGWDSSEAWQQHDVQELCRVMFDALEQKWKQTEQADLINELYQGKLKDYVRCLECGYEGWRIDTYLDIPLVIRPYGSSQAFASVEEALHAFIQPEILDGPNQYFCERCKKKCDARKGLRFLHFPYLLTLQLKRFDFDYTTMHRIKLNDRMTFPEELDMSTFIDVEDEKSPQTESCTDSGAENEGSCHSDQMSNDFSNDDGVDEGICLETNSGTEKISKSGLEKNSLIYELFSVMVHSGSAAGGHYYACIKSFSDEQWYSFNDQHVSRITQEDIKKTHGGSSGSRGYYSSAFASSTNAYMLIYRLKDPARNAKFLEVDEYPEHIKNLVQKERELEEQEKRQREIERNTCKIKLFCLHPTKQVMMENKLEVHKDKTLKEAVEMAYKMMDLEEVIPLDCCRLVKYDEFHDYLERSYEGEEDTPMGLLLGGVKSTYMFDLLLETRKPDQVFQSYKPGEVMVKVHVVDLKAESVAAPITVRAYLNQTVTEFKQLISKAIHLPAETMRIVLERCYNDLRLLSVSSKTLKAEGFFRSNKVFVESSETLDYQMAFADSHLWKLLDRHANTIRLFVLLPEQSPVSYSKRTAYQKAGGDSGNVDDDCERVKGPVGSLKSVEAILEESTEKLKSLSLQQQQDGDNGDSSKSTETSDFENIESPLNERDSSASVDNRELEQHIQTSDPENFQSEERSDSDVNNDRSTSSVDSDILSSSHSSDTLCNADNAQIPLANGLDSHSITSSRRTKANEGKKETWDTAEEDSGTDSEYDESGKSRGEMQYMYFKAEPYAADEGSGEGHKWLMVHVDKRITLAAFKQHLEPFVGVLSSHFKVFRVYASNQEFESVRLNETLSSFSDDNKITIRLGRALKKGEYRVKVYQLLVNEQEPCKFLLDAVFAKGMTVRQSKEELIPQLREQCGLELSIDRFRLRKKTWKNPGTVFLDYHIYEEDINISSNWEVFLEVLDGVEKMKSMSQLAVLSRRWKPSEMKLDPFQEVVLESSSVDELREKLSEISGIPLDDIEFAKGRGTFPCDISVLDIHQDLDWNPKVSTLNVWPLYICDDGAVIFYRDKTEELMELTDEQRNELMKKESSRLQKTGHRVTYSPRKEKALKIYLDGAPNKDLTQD
Summed up:
as §1

For experiment [4], the target named is T3, USP48 (UniProt Q86UV5).
T3 sequence (whole entry): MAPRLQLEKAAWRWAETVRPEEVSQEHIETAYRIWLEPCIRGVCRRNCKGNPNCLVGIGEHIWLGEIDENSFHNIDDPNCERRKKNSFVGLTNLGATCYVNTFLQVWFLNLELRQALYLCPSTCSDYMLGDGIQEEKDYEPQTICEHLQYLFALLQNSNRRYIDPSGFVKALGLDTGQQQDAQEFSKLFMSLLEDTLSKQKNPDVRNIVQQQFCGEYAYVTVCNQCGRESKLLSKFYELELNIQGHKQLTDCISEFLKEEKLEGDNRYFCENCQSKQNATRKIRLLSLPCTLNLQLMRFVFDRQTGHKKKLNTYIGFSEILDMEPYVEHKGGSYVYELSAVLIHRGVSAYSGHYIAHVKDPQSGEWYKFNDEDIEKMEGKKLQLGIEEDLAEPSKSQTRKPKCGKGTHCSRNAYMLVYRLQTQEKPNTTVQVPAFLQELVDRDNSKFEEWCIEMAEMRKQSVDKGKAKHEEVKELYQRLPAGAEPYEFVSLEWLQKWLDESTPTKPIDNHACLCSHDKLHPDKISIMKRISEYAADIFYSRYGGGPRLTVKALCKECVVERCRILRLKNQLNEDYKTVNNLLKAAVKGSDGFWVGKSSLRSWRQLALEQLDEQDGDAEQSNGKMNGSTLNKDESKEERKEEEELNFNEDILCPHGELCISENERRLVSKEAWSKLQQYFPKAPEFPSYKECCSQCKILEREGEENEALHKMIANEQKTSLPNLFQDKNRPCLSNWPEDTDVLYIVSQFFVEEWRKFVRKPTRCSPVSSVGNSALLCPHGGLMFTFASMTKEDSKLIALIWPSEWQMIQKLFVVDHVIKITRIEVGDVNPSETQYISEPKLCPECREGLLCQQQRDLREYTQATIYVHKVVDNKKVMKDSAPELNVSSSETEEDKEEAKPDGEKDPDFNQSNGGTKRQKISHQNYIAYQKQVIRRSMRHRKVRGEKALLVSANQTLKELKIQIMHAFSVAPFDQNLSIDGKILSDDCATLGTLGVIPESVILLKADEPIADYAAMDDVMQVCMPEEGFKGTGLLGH
The method in brief:
as §1

Experiment [5] deals with T4, USP5 (UniProt P45974).
T4 sequence (whole entry): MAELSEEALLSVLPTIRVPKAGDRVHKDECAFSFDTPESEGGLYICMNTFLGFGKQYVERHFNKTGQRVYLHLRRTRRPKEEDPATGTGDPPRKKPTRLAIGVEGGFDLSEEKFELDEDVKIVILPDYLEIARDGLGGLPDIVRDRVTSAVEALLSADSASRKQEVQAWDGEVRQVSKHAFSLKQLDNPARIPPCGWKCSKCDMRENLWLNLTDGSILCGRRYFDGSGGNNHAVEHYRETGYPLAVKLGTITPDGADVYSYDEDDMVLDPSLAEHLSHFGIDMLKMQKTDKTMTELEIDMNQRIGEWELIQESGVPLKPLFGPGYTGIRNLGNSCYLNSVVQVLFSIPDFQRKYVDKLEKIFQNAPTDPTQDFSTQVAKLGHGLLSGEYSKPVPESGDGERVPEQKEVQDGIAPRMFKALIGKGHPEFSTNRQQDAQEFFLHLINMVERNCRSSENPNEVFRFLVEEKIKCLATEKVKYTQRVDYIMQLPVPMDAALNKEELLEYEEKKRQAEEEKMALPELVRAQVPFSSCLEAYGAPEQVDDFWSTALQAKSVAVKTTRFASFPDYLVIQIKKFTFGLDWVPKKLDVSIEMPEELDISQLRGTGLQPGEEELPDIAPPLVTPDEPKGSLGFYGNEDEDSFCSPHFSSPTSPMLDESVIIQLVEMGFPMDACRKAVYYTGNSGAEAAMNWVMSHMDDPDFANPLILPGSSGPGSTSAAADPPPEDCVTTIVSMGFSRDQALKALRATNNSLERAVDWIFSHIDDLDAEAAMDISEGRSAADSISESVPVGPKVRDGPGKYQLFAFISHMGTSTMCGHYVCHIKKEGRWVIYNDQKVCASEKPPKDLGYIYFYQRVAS
Summed up:
as §1

Experiment [6] concerns the target USP54 (UniProt Q70EL1). Summed up:
as §1

Experiment [7] concerns the target USP7 (UniProt Q93009). The method in brief:
as §1

Experiment [8] deals with T5, USP8 (UniProt P40818).
T5 sequence (whole entry): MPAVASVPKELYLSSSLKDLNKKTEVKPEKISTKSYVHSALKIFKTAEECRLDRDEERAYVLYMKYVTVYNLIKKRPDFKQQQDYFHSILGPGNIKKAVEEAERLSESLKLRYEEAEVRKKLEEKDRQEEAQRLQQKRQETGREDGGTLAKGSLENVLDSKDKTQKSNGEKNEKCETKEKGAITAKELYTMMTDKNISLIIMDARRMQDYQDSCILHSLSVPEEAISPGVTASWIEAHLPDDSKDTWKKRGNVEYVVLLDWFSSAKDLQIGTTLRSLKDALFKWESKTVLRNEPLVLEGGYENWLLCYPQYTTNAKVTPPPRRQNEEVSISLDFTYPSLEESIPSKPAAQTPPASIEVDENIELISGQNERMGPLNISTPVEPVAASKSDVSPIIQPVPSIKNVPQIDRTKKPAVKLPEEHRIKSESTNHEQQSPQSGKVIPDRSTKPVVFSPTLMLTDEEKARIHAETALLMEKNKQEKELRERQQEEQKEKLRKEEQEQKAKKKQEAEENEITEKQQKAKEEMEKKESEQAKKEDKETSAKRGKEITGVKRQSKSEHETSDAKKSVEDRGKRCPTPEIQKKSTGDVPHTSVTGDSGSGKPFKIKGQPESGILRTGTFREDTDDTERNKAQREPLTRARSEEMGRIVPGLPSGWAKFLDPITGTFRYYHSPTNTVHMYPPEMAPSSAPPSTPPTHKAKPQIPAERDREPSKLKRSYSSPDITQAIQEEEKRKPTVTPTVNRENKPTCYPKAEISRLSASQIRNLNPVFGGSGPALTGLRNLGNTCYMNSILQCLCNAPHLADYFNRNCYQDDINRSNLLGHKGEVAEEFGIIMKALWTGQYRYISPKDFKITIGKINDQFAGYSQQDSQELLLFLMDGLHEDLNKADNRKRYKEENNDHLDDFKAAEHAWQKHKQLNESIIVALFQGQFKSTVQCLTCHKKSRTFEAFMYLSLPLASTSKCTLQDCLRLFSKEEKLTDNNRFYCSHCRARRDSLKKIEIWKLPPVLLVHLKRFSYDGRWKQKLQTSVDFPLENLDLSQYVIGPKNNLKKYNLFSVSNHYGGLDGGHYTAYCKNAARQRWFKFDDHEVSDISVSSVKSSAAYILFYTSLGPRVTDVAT
Summed up: as §1

The target in experiment [9] is USP9X (UniProt Q93008). The method in brief: as §1
Experiment [10] has as its target UniProt O00487. The method in brief:
as §1

Unmarked numbers belong to inactive results.

Sequence of UniProt O00487 (O00487 whole entry): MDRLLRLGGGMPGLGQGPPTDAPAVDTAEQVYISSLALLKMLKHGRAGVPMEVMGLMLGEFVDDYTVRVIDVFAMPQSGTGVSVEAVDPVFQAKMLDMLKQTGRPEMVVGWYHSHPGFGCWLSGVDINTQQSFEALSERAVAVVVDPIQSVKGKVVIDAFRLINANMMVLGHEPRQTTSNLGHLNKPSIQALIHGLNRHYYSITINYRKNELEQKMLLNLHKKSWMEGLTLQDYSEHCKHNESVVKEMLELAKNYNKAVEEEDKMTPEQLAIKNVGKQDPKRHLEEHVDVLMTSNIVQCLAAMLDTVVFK
Sequence of USP9X (Q93008 whole entry): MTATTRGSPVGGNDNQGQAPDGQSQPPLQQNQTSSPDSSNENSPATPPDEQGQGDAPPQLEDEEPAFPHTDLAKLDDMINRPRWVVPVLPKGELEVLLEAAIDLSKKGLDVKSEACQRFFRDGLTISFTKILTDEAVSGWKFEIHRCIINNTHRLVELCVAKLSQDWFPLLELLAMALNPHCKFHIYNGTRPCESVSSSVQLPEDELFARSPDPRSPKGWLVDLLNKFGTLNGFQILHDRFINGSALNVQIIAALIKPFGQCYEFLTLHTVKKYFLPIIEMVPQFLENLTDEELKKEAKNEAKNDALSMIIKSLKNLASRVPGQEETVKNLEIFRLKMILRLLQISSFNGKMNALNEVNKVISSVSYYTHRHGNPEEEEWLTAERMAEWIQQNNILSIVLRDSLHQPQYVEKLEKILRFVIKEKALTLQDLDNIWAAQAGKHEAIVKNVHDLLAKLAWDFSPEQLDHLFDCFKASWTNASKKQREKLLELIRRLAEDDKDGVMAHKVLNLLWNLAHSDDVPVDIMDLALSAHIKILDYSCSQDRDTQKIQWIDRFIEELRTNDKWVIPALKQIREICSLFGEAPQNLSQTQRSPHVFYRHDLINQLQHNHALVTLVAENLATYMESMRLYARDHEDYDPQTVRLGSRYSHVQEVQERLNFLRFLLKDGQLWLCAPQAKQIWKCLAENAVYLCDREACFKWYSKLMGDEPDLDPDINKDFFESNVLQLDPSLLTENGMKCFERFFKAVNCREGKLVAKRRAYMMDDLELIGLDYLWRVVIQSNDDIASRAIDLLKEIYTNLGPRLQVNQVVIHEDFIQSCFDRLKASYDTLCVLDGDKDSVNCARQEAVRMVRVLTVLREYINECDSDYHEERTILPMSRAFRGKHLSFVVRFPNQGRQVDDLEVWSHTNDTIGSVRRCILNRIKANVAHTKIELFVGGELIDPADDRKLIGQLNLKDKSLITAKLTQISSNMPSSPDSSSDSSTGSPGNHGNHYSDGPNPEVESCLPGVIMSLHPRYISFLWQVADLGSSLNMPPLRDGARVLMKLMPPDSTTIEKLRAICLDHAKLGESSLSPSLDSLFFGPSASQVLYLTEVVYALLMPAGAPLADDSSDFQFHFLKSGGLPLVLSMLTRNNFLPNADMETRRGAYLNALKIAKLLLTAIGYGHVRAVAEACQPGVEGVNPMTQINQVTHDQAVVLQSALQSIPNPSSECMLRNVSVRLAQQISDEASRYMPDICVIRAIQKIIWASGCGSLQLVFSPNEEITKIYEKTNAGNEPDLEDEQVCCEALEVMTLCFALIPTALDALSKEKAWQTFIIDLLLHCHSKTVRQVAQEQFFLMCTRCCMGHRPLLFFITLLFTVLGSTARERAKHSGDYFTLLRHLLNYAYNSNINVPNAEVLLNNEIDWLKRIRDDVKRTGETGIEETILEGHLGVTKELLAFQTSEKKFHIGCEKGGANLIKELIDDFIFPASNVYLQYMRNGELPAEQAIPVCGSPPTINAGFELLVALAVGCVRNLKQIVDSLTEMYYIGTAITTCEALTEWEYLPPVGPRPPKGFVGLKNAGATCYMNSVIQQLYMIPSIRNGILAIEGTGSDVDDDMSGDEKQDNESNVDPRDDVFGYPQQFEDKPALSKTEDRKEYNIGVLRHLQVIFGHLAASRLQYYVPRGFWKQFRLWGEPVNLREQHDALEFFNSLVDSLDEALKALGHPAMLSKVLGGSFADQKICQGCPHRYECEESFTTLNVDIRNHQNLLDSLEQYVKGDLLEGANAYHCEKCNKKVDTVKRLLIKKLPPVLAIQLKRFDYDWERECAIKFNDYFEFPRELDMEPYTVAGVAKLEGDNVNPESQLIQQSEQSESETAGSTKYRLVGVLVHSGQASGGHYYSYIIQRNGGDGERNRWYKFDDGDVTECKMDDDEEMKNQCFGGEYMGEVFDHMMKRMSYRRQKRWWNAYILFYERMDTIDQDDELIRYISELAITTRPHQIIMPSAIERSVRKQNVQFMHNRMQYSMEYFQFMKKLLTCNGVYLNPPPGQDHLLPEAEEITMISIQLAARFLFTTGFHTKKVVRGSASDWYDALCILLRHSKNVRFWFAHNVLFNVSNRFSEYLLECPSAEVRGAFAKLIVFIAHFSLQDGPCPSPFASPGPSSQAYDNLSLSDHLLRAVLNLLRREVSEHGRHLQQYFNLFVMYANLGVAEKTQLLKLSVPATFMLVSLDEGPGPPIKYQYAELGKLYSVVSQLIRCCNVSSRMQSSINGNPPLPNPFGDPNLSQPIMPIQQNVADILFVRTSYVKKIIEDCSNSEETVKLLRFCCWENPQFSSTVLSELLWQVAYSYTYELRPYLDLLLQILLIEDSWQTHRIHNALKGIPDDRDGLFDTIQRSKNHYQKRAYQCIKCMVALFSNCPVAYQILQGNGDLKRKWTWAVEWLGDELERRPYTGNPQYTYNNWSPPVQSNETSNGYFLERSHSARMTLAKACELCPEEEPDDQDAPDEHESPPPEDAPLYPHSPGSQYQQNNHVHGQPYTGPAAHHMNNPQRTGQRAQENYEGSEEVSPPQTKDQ
Sequence of USP7 (Q93009 whole entry, looked up): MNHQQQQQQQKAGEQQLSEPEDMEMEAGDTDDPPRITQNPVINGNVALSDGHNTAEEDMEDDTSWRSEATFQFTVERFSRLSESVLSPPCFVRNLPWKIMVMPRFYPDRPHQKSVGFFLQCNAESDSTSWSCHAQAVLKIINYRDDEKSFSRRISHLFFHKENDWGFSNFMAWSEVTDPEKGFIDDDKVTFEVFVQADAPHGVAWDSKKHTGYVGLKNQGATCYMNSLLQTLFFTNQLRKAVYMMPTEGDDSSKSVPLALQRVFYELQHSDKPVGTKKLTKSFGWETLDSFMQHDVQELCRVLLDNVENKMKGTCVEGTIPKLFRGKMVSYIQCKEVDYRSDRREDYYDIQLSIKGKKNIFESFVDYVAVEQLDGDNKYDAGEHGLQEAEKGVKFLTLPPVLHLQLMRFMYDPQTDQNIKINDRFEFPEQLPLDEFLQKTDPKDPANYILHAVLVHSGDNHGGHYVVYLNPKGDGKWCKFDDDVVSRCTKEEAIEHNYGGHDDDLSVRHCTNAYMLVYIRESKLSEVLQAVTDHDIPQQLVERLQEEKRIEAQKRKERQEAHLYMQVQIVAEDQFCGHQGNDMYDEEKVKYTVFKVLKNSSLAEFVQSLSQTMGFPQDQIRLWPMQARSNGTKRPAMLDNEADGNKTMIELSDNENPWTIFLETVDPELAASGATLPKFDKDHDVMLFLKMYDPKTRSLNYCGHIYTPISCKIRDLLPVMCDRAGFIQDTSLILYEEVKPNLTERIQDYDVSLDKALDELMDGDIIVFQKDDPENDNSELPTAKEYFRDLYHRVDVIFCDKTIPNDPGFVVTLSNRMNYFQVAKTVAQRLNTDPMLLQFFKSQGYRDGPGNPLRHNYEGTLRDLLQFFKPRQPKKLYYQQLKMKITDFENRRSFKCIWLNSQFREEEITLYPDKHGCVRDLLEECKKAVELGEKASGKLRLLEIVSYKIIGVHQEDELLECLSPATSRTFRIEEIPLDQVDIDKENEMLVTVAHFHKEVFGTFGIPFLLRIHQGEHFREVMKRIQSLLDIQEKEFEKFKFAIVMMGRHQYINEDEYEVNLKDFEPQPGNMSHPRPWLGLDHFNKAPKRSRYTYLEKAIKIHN
Sequence of USP46 (P62068 whole entry): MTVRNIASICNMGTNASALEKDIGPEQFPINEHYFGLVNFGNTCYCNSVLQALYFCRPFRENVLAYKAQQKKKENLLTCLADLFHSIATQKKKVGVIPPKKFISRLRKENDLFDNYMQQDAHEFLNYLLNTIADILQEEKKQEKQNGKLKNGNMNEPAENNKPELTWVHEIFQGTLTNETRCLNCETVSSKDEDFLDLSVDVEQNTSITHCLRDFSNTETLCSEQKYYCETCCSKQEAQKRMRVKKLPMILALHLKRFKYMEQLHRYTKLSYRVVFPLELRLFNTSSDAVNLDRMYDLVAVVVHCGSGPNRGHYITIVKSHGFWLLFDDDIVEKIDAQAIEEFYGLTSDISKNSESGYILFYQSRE

Take `O=C(CCl)N1CCN(C(=O)Nc2ccccc2)CC1`: the “log2 ratio of Biotin-Ahx-Ub-VS probe labelling” value (shortened to “log2 ratio”) in experiment [1] was 0.532; in experiment [2] it was -0.0442; in experiment [3] it was -0.216; in experiment [4] it was -0.158; in experiment [5], 0.398; in experiment [6], 0.404. For the same compound, the “log2 ratio” value was -0.132 in [7], 0.0931 in [8], 0.0323 in [9] and -0.0538 in [10].
With `O=C(CCl)N1CCc2nc[nH]c2C1c1ccc(Cl)cc1` (stereo not given), the “log2 ratio” value in [1] was -0.0471; in experiment [2], -0.363; in [3] it was -0.614; in experiment [4], -1.05 (active); in experiment [5], -0.146; in experiment [6] it was 0.015. Also, the “log2 ratio” value in experiment [7] is -1.31 (active); in experiment [8] it was 0.126; in experiment [9] it was -0.619; in [10] it was 0.0187.

The record behind these values is the supplement of paper PMC11732987, “Enantioselective OTUD7B fragment discovery through chemoproteomics screening and high-throughput optimisation” (Communications Chemistry, 2025).
